# Source: PubChem BioAssay (NCATS)
# Where “and” joins values, the source holds several entries; their conditions need not be identical. Equal entries are not always repeated. Inconclusive results are not listed. Calls of active or inactive are those of the source. Calls come from the whole dose curve; as a rule, active = well fitted inhibition curve with a large enough effect in the signal ratio, with a control signal flat (not every such curve was filed as active); inconclusive = small, poorly fitted or top-dose-only effect, or effect the other way, or a change in a side signal; inactive = flat fitted curve, though single readings scatter; the % refers to the signal ratio.
# Target: Thyroid hormone receptor beta (Homo sapiens) (UniProt P10828)
# Sequence (P10828 whole entry, looked up): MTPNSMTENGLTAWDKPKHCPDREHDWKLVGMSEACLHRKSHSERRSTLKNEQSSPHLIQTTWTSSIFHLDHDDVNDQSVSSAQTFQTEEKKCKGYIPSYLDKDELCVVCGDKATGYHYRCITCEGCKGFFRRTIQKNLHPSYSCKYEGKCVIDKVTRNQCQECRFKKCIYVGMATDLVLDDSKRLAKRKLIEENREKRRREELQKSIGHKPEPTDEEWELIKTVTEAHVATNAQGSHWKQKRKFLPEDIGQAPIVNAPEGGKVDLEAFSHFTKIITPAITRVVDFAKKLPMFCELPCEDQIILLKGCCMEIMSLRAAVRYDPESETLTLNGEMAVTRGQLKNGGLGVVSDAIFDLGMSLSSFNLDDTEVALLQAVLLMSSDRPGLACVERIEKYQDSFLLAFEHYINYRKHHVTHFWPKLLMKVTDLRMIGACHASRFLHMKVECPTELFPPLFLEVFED
# Assay: qHTS assay for small molecule antagonists of thyroid hormone receptor beta signaling (AID 588547);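 note: cells stimulated with 0.4 nM T3 agonist during compound exposure; series mostly up to about 77 µM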
# Settings: TR-UAS-bla HEK293, beta-lactamase ratio, antagonist mode, 18 h
# Excerpt: NIH Chemical Genomics Center [NCGC] U.S. Environmental Protection Agency [EPA] National Institutes of Environmental Health Sciences [NIEHS] National Toxicology Program [NTP] NCGC Assay Overview Thyroid hormone receptor (TR) belongs to nuclear hormone receptor superfamily. There are two subtypes for TR: TR-alpha and TR-beta. TR-beta plays a major role in regulating plasma cholesterol levels and it mediates the biological activities of thyroid hormone. Screening environmental chemicals on TR-beta signaling will provide important information for the mechanism of compound action.
# NCGC Assay Protocol Summary Using a beta-lactamase reporter-gene under control of the TR response element, a cell-based assay [GeneBLAzer TR-UAS-bla-GripTite assay developed by Invitrogen] was used to measure TR-beta signaling in antagonist mode. TR-UAS-bla-GripTite HEK 293 cells were used with assay medium containing 2% charcoal/dextran FBS, 0.1 mM NEAA and 1 mM sodium pyruvate. The assay was performed in clear bottom black Greiner 1536-well plates. Library compounds were measured for their ability to inhibit the reporter gene activity. Compounds were screened in a titration series in 1536-well format. The fluorescence intensity (405 nm excitation, 460/530 nm emission) was measured using an EnVision plate reader. […] Concentration-response titration points for each compound were fitted to the Hill equation yielding concentrations of half-maximal inhibition (IC50) and maximal response (efficacy) values. qHTS protocol for TR-beta beta-lactamase assay in antagonist mode [Step] [Parameter] [Value] [Description] 1. Reagent; 5 uL; 2500 cells/well 2. Incubation; 37 C for 4 hrs 3. Compounds; 23 nL; 0.59 nM to 92 uM 4. Controls (DMSO); 23 nL 5. Agonist (Stimulator); 1uL; T3 at 0.4nM (final) concentrations 6. Incubation; 37 C for 18 hrs 7. Detection reagent; 1 uL of CCF4-dye 8. Incubation; RT for 2 hrs 9. Detection; Fluorescence; Envision plate reader
# % is set by controls: 0 for no effect and ±100 for the full control effect.
row,SMILES,activity change % (negative = inhibition)
1,CCOC(=O)c1ccc(O)cc1,-5.55% (inactive)
2,C[C@]12CC[C@@H]3c4ccc(O)cc4CC[C@H]3[C@@H]1CCC2=O,17.6% (inactive)
3,CN(C)CCOC(C)(c1ccccc1)c1ccccn1 (configuration not stated),-6.28% (inactive)
4,COC(=O)C1=C(C)NC(C)=C(C(=O)OC)C1c1ccccc1[N+](=O)[O-],-6% (inactive)
5,Cc1cccc(Nc2cc(Cl)nc(SCC(=O)O)n2)c1C,-2.88% (inactive)
6,CC(O)COc1ccccc1 (configuration not stated),-6.45% (inactive)
7,CC1=C(/C=C/C(C)=C/C=C/C(C)=C/C(=O)O)C(C)(C)CCC1,3.37% (inactive)
8,NC(=O)N/N=C/c1ccc([N+](=O)[O-])o1,0.5% (inactive)
9,CC12CCC(CC1)C(C)(C)O2,18.1% (inactive)
10,CC1(C)[C@@H]2CC[C@@]1(C)C(=O)C2,-4.32% (inactive)
11,CN(C)CCCN1c2ccccc2Sc2ccc(Cl)cc21,-25.6% (inactive)
12,O=C1O[C@H]([C@@H](O)CO)C(O)=C1O,4.68% (inactive) and -9.73% (inactive)
13,COc1ccccc1O,8.27% (inactive) and 8.42% (inactive) and 1.01% (inactive)
14,O=C1c2c(O)cccc2Cc2cccc(O)c21,3.09% (inactive)
15,NCCNCCNCCNCCN,-25.9% (inactive) and -19% (inactive)
16,O=S(=O)(O)NC1CCCCC1,6.74% (inactive)
17,COc1ccc(Cl)cc1C(=O)NCCc1ccc(S(=O)(=O)NC(=O)NC2CCCCC2)cc1,12.2% (inactive)
18,NCCNCCNCCN,-6.32% (inactive)
19,CC(CN1c2ccccc2Sc2ccccc21)N(C)C (configuration not stated),-18.5% (inactive)
20,CNC(=O)Oc1ccc2c(c1)[C@]1(C)CCN(C)[C@@H]1N2C,3.24% (inactive)
21,CCCCOC(=O)c1ccc(O)cc1,-4.41% (inactive) and 2.19% (inactive)
22,CCCCCCCCCCCCOS(=O)(=O)O,-2.2% (inactive)
23,CCCCC(CC)COC(=O)c1ccccc1O (configuration not stated),12.6% (inactive)
24,NC(=O)c1ncn([C@@H]2O[C@H](CO)[C@@H](O)[C@H]2O)n1,-19.8% (inactive)
25,Cc1cc2nc3c(=O)[nH]c(=O)nc-3n(C[C@H](O)[C@H](O)[C@H](O)CO)c2cc1C,-25% (inactive)
26,C[C@]12C[C@H](O)[C@H]3[C@@H](CCC4=CC(=O)CC[C@@]43C)[C@@H]1CC[C@@H]2C(=O)CO,-13.1% (inactive)
27,[Cl][In]([Cl])[Cl],2% (inactive)
